From PubChem
V-ATPase pH: regulators of yeast V-ATPase proton transport | 0.37% of 350,000 active | S. cerevisiae, pHLuorin cytosolic pH fluorescence | response, % at 10 µM; in the data active means response mostly above about 7.3%, no sharp cut-off; inactive means mostly below about 5.4%; further: actives read high
PERK inh: human PERK inhibition, primary cell-based screen | 0.17% of 220,000 active | inhibition, % at 5.6 µM | CHO PERK-DD fusion, SEAP luminescence translation reporter | Q9NZJ5;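 active means inhibition above the mean inhibition of all tested compounds plus 3 SD, set separately per screening campaign, cut at about 2.9% in these data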;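 further: PERK kinase domain activated by AP20187 dimerizer at 100 nM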
Target sequence (Q9NZJ5 whole entry, looked up, the tested form may be a part): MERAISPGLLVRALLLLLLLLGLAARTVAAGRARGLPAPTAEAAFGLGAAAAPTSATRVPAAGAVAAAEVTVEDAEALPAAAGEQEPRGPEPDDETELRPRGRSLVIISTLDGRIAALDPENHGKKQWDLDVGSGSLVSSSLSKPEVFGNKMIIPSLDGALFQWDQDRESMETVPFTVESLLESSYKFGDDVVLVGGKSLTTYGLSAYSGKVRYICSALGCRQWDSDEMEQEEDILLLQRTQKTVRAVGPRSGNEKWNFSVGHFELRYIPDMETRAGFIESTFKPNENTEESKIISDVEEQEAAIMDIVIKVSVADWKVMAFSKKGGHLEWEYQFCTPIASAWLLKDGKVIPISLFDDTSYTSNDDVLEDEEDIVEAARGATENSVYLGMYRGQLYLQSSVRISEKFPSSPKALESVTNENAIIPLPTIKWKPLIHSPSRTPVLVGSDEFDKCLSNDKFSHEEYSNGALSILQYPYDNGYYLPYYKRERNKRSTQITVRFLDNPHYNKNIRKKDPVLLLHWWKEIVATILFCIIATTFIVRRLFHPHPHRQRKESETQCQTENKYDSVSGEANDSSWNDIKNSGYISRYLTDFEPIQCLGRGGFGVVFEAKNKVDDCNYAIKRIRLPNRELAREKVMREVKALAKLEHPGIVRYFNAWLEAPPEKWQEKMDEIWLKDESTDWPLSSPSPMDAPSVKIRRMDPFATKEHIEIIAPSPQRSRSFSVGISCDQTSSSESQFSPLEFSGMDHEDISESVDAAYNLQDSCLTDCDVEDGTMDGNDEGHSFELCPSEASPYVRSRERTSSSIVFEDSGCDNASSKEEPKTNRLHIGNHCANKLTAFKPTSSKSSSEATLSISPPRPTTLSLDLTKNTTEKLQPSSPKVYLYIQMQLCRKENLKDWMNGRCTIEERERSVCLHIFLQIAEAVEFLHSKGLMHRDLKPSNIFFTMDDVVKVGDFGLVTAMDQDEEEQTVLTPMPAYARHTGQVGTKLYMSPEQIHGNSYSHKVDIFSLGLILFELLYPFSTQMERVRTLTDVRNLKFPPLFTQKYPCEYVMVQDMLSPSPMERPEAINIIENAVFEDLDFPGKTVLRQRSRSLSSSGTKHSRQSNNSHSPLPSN
NALP1 yeast inh: inhibitors of NALP1 inflammasome in yeast; S. cerevisiae NALP1/ASC/caspase-1 growth, X-gal OD620, 72 h; inhibition, % at 10 µM; 0.61% of 280,000 active; AID 2071; in the data active means inhibition mostly above about 24%, no sharp cut-off; inactive means mostly below about 32%
Yeast superoxide: yeast age-related superoxide inhibition as caloric restriction mimetic; S. cerevisiae aged cells, superoxide DHE fluorescence; active compounds read low; superoxide response (% of plate mean), % at 10 µM; 0.18% of 330,000 active; AID 2690;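 active means superoxide response under a set limit, about three screen SD below normal, cut at about 65% in these data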;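 further: yeast aged for seven days with compound at 30 °C before DHE staining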
Rce1 inhib: blocks yeast Ras-converting enzyme; Q03530; calls only; 0.27% of 290,000 active; yeast membranes, quenched prenylated peptide cleavage fluorescence;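 active means fall in fluorescence gain of 50% or more versus controls, with final raw signal at or below 3038400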
NALP3 yeast inh: inhibitors of NALP3 inflammasome in yeast | AID 2825 | 0.39% of 330,000 active | inhibition, % at 10 µM | Yeast reconstituted NLRP3/ASC/caspase-1, beta-gal luminescence, 24 h;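 active means inhibition of 50% or more; inactive means inhibition below 50%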
NALP3 confirm: confirmation of NALP3 inhibitors in yeast; shares compounds with NALP3 yeast inh; yeast expressing human NALP3, luminescence; inhibition, % at 10 µM; 81% of 1,300 active; in the data active means inhibition above about 48%
Casp1-ASC yeast: caspase-1-ASC yeast counter-screen hit | shares compounds with NALP3 yeast inh | inhibition, % at 10 µM | AID 488784 | 66% of 1,000 active | yeast expressing Caspase-1-ASC, luminescence counter screen
NALP3 yeast rt: yeast NALP3 inhibition, confirmed on retest. shares compounds with NALP3 yeast inh. yeast expressing human NALP3, luminescence read-out. inhibition, % at 10 µM. 53% of 1,000 active
Hits are given with their value; 0 = inactive; - = not tested or not shown. An excerpt weighted towards active compounds, which were near 1.6% of everything screened. Unless noted, no stated cut-off is given here; in the data, active means inhibition above about 50%; inactive means the rest.

SMILES | V-ATPase pH | PERK inh | NALP1 yeast inh | Yeast superoxide | Rce1 inhib | NALP3 yeast inh | NALP3 confirm | Casp1-ASC yeast | NALP3 yeast rt
CCc1nnc(NS(=O)(=O)c2ccc(NC(=O)c3cc(Cl)ccc3[N+](=O)[O-])cc2)s1 | 0 | - | 0 | 0 | 0 | 0 | - | - | -
CN1C(=O)[C@H]2[C@@H](c3ccc(C(F)(F)F)cc3)N[C@]3(CCCN(Cc4ccc(C(F)(F)F)cc4)C3=O)[C@H]2C1=O | 0 | - | - | - | - | - | - | - | -
C[N+]1(CC2COC3(CCCCC3)O2)CCCC1 (stereo unspecified) | 0 | 0 | 0 | 0 | 0 | 0 | - | - | -
Cc1ccc(NC(=O)CN2CCN(CCN=CC3=C(O)CC(C)(C)CC3=O)CC2)cc1 | 0 | 0 | 0 | 0 | 0 | 55 | 58 | 0 | 0
Cc1ccc(C2=CC(C)(c3ccc(C)cc3)Nc3nc(C(F)(F)F)nn32)cc1 (stereo unspecified) | 0 | 0 | 0 | 0 | 0 | 0 | - | - | -
COc1cccc(CNC(=O)c2ccc(F)c(S(=O)(=O)N3CCCCC3)c2)c1 | 0 | - | - | - | - | - | - | - | -
Cc1cc(=O)oc2cc(OCC(=O)NCCCN3CCCC3=O)c(Cl)cc12 | 0 | - | 0 | 0 | 0 | 0 | - | - | -
O=C(Nc1ccc2c(c1)OCCO2)c1cccc(Br)c1 | 0 | - | 0 | 0 | 0 | 52 | 73 | 50 | 51
O=C1C=C(c2ccccc2)OC2(CCCC2)O1 | 0 | 0 | - | 0 | 0 | 0 | - | - | -
O=C(O)c1cc(-c2ccc(N3CCOCC3)cc2)nn1-c1ccccc1Cl | 0 | 0 | 0 | 0 | 0 | 0 | - | - | -
CCN1/C(=C/C=C/c2oc3ccc4ccccc4c3[n+]2CC)Oc2ccc3ccccc3c21 | - | 0 | 0 | 0 | 0 | 59 | 61 | - | -
CCn1c(=O)c(C(=O)NNC(=O)c2ccc(Cl)cc2Cl)c(O)c2ccccc21 | 0 | - | 0 | 0 | 0 | 55 | 75 | 0 | 0
C[C@H](CCC(=O)O)[C@H]1CC[C@H]2[C@@H]3CC[C@@H]4C[C@H](O)CC[C@]4(C)[C@H]3CC[C@]12C | 0 | - | - | 0 | - | 72 | 78 | 78 | 61
C(=C\n1nnc2ccccc21)/c1ccccn1 | 0 | - | - | 0 | 0 | 53 | 71 | 0 | -
COc1ccc(OC)c2sc(NC(=O)C3=COCCO3)nc12 | 0 | 0 | 0 | 0 | 0 | 0 | - | - | -
O=S(=O)(c1ccc(Cl)cc1Cl)n1ccc2cccnc21 | 0 | 0 | 0 | 0 | 0 | 73 | 67 | 65 | 0
COCC(=O)N1CCC(c2nc3ccccc3[nH]2)CC1 | 0 | - | - | - | - | - | - | - | -
COc1ccc(-c2cc(=O)c3ccccc3s2)cc1 | 0 | 0 | 0 | 0 | 0 | 66 | 66 | 54 | 66
COc1ccc(-n2cc(CN(C)C(C)c3ccncn3)c(-c3cccc(F)c3)n2)cc1 (stereo unspecified) | 0 | 0 | 0 | 0 | 0 | 0 | - | - | -
CN1CCN(CC(=O)Nc2c(C(=O)C3CC3)oc3ccccc23)CC1 | 0 | 0 | 0 | 0 | 0 | 0 | - | - | -
O=c1ccc2c(ccc3ncccc32)o1 | 0 | - | - | - | - | - | - | - | -
N#Cc1ccc(-c2csc(NNC(=O)c3ccc(Br)cc3)n2)cc1 | 0 | 0 | 0 | 0 | 0 | 51 | 51 | 0 | 0
CCOc1cc(C2Nc3ccccc3C(=O)N2c2ccccc2)c(Br)cc1OCC(=O)O (stereo unspecified) | 0 | 0 | 0 | 0 | 0 | 0 | 0 | - | -
COc1ccc(C(=O)NN/C(C)=C/C(=O)C(F)(F)C(F)(F)C(F)(F)F)cc1 | 0 | 0 | 0 | 0 | 0 | 57 | 45 | 0 | 0
COC(=O)C(=Cc1ccccc1[N+](=O)[O-])C(=O)OC | 0 | 0 | 0 | 0 | 0 | 51 | 63 | 0 | 0
SMILES | V-ATPase pH | PERK inh | NALP1 yeast inh | Yeast superoxide | Rce1 inhib | NALP3 yeast inh | NALP3 confirm | Casp1-ASC yeast | NALP3 yeast rt
Cc1ccc(C)c(CSc2nnc([C@@H](N)C(C)C)o2)c1 | 0 | 0 | 0 | 0 | 0 | 0 | - | - | -
Cc1cn([C@H]2C[C@H](O)[C@@H](CNCc3cccn3-c3nccs3)O2)c(=O)[nH]c1=O | 0 | - | - | - | - | - | - | - | -
CC(c1ccccc1)n1ccnc1CO (stereo unspecified) | 0 | - | - | - | - | - | - | - | -
C[C@@H]1CN([C@@H](C)CO)C(=O)c2cc(C3=CCCCC3)cnc2O[C@H]1CN(C)C(=O)Nc1cccc(F)c1 | 0 | - | - | - | - | - | - | - | -
O=C1c2ccsc2SCCN1Cc1ccccc1 | 0 | 0 | 0 | 0 | 0 | 58 | 0 | 0 | 0
CN1/C(=C\C(=O)c2cccs2)Sc2ccccc21 | 0 | 0 | 0 | 0 | 0 | 62 | 0 | - | -
O=[N+]([O-])c1cc(Br)c(O)c(/C=N/Nc2nnnn2-c2cccc3ccccc23)c1 | 0 | 0 | 0 | 0 | 0 | 52 | 47 | - | -
O=C(/C=C/c1cccc([N+](=O)[O-])c1)NCCSCc1cccc(Cl)c1 | 0 | 0 | 0 | 0 | 0 | 71 | 0 | - | -
Brc1ccc2[nH]ncc2c1 | 0 | 0 | 0 | 0 | 0 | 53.4 | 0 | 60.5 | 0
CCn1cc(Br)c(C(=O)NN)n1 | 0 | 0 | 0 | 0 | 0 | 0 | - | - | -
COc1cc(OCc2ccccc2)c(C(=O)/C=C/c2ccc3c(c2)OCO3)c(OC)c1OC | 0 | - | - | 0 | 0 | 0 | - | - | -
CCCCOc1ccc(C2=CSC3=NCCN23)cc1[N+](=O)[O-] | 0 | - | 0 | 0 | 0 | 0 | - | - | -
CCCC1NC(=O)c2cccnc2-n2c1nc1ccc(Br)cc1c2=O (stereo unspecified) | 0 | - | - | - | - | - | - | - | -
Cc1ccc(Cc2c(C)nc3c(C(=O)O)cnn3c2C)cc1 | - | 0 | - | - | - | - | - | - | -
COc1ccc([C@H]2C[C@H](O)[C@@H](n3cc(-c4ccc(F)cc4)nn3)CN2C(=O)c2cccs2)cc1 | 0 | - | - | - | - | - | - | - | -
Cc1ccc(Sc2ccc(NC(=O)CCl)cc2)cc1C | 0 | 0 | 57 | 0 | 0 | 66 | 76 | 62 | 66
NCCCCCc1nnc(SCc2ccccc2Cl)o1 | 0 | 0 | 0 | 0 | 0 | 0 | - | - | -
COc1ccc(CCN2C(=O)C3C4CC(C5C(C(=O)NN)=NOC45)C3C2=O)cc1OC (stereo unspecified) | 0 | 0 | 0 | 0 | 0 | 0 | - | - | -
Cc1ccc(C)c(Sc2ccc(NC(=O)CCl)cc2)c1 | - | 0 | - | 0 | 0 | 81 | 81 | 88 | 74
O=C(CC(=O)c1c(F)cccc1Cl)c1ccccc1O | 0 | - | 0 | 0 | 0 | 51 | 70 | 61 | 0
O=[N+]([O-])c1ccc(NN=Cc2cccc3ccccc23)cc1 | 0 | - | - | - | - | - | - | - | -
O=C(Nc1ccc2c(c1)OCCO2)c1cc2ccccc2o1 | 0 | 0 | 0 | 0 | - | 53 | 69 | 63 | 73
O=C(COc1ccc(Cl)cc1)OCc1ccc(Cl)cc1 | 0 | - | - | - | - | - | - | - | -
CCOC(=O)Cc1csc(NC(=O)c2ccc(Br)s2)n1 | - | 0 | 39 | 0 | 0 | 67 | 76 | - | -
COc1ccc(-c2csc(NC(=O)c3ccccc3F)c2C(=O)O)cc1 | 0 | - | 0 | 0 | 0 | 81 | 94 | 91 | 81
O=C(c1cc(-c2cccc(Cl)c2)on1)N1CCCC1 | 0 | - | 0 | 0 | 0 | 59 | 77 | 76 | 64
O=C(Nc1ccc(Nc2ccccc2)cc1)c1cccc(F)c1 | 0 | - | 0 | 0 | 0 | 57 | 72 | 51 | 57
